Most compounds without a hit are left out; they make up all but 1.3% or so of the library.
RAD54 branch = inhibitors of human RAD54 branch migration; hit rate 0.14% among 360,000; inhibition, % at 10.4 µM; RAD54 Holliday junction branch migration, FAM/BHQ fluorescence; AID 602329;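 active = mean normalized replicate activity at least 40 and at least half of replicates scoring 40 or more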;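 also: 0% = median of neutral control wells and 100% = median of positive control wells; inhibitors cause a drop in the FAM fluorescence signal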
UBC13 polyUb = blocks human UBC13 polyubiquitin chain formation; inhibition, % at 20 µM; hit rate 0.47% among 330,000; P61088; TR-FRET; AID 485273; in the data active = inhibition above about 45%, passing the limit was not always enough
Target sequence (P61088 whole entry, looked up): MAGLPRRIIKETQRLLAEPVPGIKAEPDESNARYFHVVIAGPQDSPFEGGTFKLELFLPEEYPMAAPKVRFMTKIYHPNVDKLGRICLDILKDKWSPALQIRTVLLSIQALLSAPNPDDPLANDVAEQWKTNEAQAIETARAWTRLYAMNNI
FID counter = counter-screen for HCV NS3 helicase inhibitors: DNA intercalator displacement; DNA fluorescent intercalator displacement, fluorescence; inhibition, % at 7.9 µM; hit rate 0.17% among 290,000; AID 1845; in the data active = inhibition above about 37%;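 also: 0% = vehicle and 100% = reference compound; higher means more ethidium bromide displaced from hairpin DNA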
PREPL inhibitor = inhibitors of human prolyl oligopeptidase-like enzyme PREPL | Q4J6C6 | recombinant PREPL, fluorescence polarization activity-based probe | inhibition, % at 5.96 µM | hit rate 0.68% among 320,000 | AID 2751; in the data active = inhibition above about 43%;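 also: 0% = enzyme with DMSO and 100% = wells lacking enzyme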
RAD52 inh = inhibitors of human RAD52 DNA annealing. P43351. recombinant RAD52 DNA annealing, FRET fluorescence. inhibition, % at 18.7 µM. hit rate 0.46% among 360,000;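 active = every replicate showing at least 50% inhibition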
Target sequence (P43351 whole entry, looked up): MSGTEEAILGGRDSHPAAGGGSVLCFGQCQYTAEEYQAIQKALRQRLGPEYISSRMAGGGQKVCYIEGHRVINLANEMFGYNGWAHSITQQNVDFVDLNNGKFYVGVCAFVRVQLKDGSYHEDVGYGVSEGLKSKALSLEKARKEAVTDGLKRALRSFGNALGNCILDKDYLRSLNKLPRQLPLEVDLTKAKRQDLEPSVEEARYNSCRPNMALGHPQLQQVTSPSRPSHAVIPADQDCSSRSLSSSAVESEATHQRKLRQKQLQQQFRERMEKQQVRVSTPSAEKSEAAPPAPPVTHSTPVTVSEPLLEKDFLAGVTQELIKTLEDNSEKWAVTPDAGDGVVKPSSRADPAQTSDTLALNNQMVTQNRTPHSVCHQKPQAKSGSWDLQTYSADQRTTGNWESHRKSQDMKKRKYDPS
beta cell repl = MIN6 beta-cell proliferation induction; proliferation, % at 10 µM; MIN6 cells proliferation, ATPlite luminescence, 48 h; cells starved in 0.2% serum; 100% = growth in 10% serum; hit rate 0.29% among 330,000;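 active = compounds whose signal lies at least 3.5 SD above the mean of all wells on their plate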;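 also: 0% = DMSO-treated cells in low-serum medium and 100% = 10% serum control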
Starred values were filed as active, the others as inactive; i = inactive; x = not tested or not shown.

SMILES | RAD54 branch | UBC13 polyUb | FID counter | PREPL inhibitor | RAD52 inh | beta cell repl
COc1ccc(NC(=O)N2CCCCN3[C@H](CO)[C@H](c4ccc(C#Cc5ccccn5)cc4)[C@H]3C2)cc1 | 42 | x | x | x | 66* | x
COc1ccc(C(=O)Nn2c(SCC(=O)c3ccccc3)nc3ccccc3c2=O)cc1 | x | 83* | -4 | 3 | x | -4
COc1ccc(NC(=O)N(C)C[C@H]2Oc3c(NC(=O)c4cnccn4)cccc3C(=O)N([C@@H](C)CO)C[C@H]2C)cc1 | -8 | x | x | x | -1 | x
N#Cc1ccc(-c2ccc([C@H]3[C@@H](CO)N4C(=O)CN(C(=O)C5CCC5)C[C@@H]34)cc2)cc1 | x | x | x | x | 6 | x
COCC(=O)N1CC2(C1)CN(Cc1cccc(Cl)c1)[C@@H](CO)c1[nH]c3cc(OC)ccc3c12 | x | x | x | x | -51 | x
Cc1noc(C)c1S(=O)(=O)Nc1ccc2c(c1)C(=O)N([C@H](C)CO)C[C@@H](C)[C@H](CN(C)Cc1ccncc1)OCCCC[C@@H](C)O2 | -1 | x | x | x | 9 | x
O=C(NC1CCCCC1)N[C@H]1CC[C@H](CCNS(=O)(=O)c2ccc(F)cc2)O[C@@H]1CO | -3 | x | x | x | -3 | x
CN(C)CC#Cc1ccc([C@@H]2[C@H](CO)N3CCCCN(C(=O)CN(C)C)C[C@@H]23)cc1 | -1 | x | x | x | 88* | x
Cc1cccc(OCC(=O)Nc2ccc3c(c2)nc(CCN2CCCCC2)n3C)c1 | 10 | 5 | 16 | 28 | 9 | -2
C[C@H]1CN([C@@H](C)CO)C(=O)c2c(c3ccccc3n2C)-c2ccccc2CO[C@H]1CN(C)C(=O)CCN(C)C | 6 | x | x | x | 51* | x
Cc1coc2c(C)c3oc(=O)c(CCC(=O)NCCCn4ccnc4)c(C)c3cc12 | -11 | 33 | 22 | 14 | -5 | 1
CN(C)CC#Cc1ccc([C@@H]2[C@H](CO)N3CCCCN(C(=O)Nc4cc(F)ccc4F)C[C@@H]23)cc1 | 1 | x | x | x | 51* | x
C[C@H](CO)N1C[C@H](C)[C@H](CN(C)CC2CC2)OCCCC[C@H](C)Oc2ccc(NC(=O)Nc3ccc(C(F)(F)F)cc3)cc2C1=O | x | x | x | x | 54* | x
CN1CCN(C(=O)CCCN2C(=O)/C(=C/c3ccc(Cl)cc3)SC2=S)CC1 | -8 | 14 | x | 30 | x | -2
Cc1noc(C)c1NC(=O)N(C)C[C@H]1OCCCC[C@@H](C)Oc2ccc(NS(=O)(=O)c3cn(C)cn3)cc2C(=O)N([C@H](C)CO)C[C@H]1C | 0 | x | x | x | x | x
CC(=O)c1c(NCc2ccccc2)nc(=O)n(-c2ccccc2)c1C | 8 | -1 | -11 | 2 | x | -1
CN(C)CCCNC(=O)/C(=C\c1ccc(-c2cccc([N+](=O)[O-])c2)o1)NC(=O)c1ccccc1 | x | 29 | 44* | 11 | 49 | -6
CCOC(=O)c1c(CN2CCOCC2)oc2ccc(OC)cc12 | -12 | 1 | -18 | 1 | x | -2
Cc1ccc(C(=O)N/C(=C\c2ccc(-c3ccc(Br)cc3)o2)C(=O)NCCCN(C)C)cc1 | x | 72* | 25 | 19 | -44 | -6
COc1cccc(C(c2nnnn2CS(=O)(=O)c2ccc(C)cc2)N2CCN(C)CC2)c1OC (stereo not given) | 23 | 1 | 41* | 4 | x | 0
CN(C)CC#Cc1ccc([C@H]2[C@H](CO)N3CCCCN(C(=O)CN(C)C)C[C@@H]23)cc1 | -17 | x | x | x | 74* | x
CN(C)c1ccc(NC(=O)C2C3C=CC(C3)C2C(=O)O)cc1 (stereo not given) | 16 | -24 | 11 | x | 58* | -3
CNC[C@@H]1OCCCC[C@H](C)Oc2ccc(N)cc2C(=O)N([C@@H](C)CO)C[C@H]1C | -18 | x | x | x | -127 | x
CCC(=NCc1ccc(Cl)c(Cl)c1)c1nc(-c2ccco2)oc1O | -4 | -2 | -1 | 74* | -23 | 0
O=C(NCCCc1ccccc1)C1CCN(c2nnc(-n3cccc3)s2)CC1 | -3 | 3 | -27 | 19 | -15 | -2
SMILES | RAD54 branch | UBC13 polyUb | FID counter | PREPL inhibitor | RAD52 inh | beta cell repl
Cc1cc(OCC(O)CNC(C)c2ccccc2)ccc1C(C)C (stereo not given) | 11 | 26 | 41* | 1 | 42 | -4
CN(c1ccccc1)c1ccc(/C=N/NC(=O)CC#N)cc1 | x | 11 | -7 | 50* | x | -1
O=C(COC(=O)CNC(=O)c1ccco1)Nc1ccc(Cl)cn1 | x | 5 | -6 | -4 | x | -2
CCn1c(SCC(=O)Nc2ccc(C)cc2)nc2sc3c(c2c1=O)CCN(C)C3 | 13 | 21 | 12 | 6 | -22 | -6
COc1ccc(CCNC(=O)c2cc3c(=O)n4ccccc4nc3n(CCN3CCOCC3)c2=N)cc1 | 22 | 0 | -7 | 39 | 9 | -1
CC1CN(c2ccc([N+](=O)[O-])c(NCCOc3ccccc3)c2)CC(C)N1 (stereo not given) | 12 | -23 | 26 | 0 | 3 | -5
C[C@@H]1CN([C@@H](C)CO)C(=O)Cc2cc(NC(=O)Cc3cn(C)c4ccccc34)ccc2O[C@@H]1CN(C)C(=O)Nc1ccc2c(c1)OCO2 | -1 | x | x | x | 17 | x
COc1ccc2c3c([nH]c2c1)[C@H](CO)NCC31CCN(C(=O)Nc2ccc(F)cc2F)CC1 | x | x | x | x | 76* | x
O=C(C[C@H]1CC[C@H]2[C@@H](COC[C@@H](O)CN2S(=O)(=O)c2cccc(Cl)c2)O1)NC1Cc2ccccc2C1 | -6 | x | x | x | 29 | x
O=C(C[C@H]1CC[C@@H]2[C@H](COC[C@@H](O)CN2S(=O)(=O)c2ccccc2)O1)NCC1CCCCC1 | -3 | x | x | x | 94* | x
O=C(COc1ccccc1[N+](=O)[O-])N/N=C/c1ccc(OC(=O)c2ccco2)cc1 | -10 | -4 | -15 | 62* | -8 | 0
O=c1oc2ccccc2nc1/C=C(O)/C=C/c1ccc(F)cc1 | -12 | -3 | 40* | 3 | x | -6
CN(C)CC#Cc1ccc([C@@H]2[C@@H](CO)N3CCCCN(C(=O)CN(C)C)C[C@H]23)cc1 | -1 | x | x | x | 61* | x
CN(C)c1ccc(/C=C/c2ccc3ccccc3[n+]2C)cc1 | 81* | i | 42* | 27 | x | 0
